BAZ2B inh = blocks human BAZ2B; Q9UIF8; AlphaScreen BAZ2B-H3K14Ac peptide displacement; Potency, µM (series often up to 114 µM), for inactives: at the highest dose activity change, negative = inhibition, hits mostly inhibitors; 360,000 tested, 4.4% active; AID 504333; further: on the % scale 0 is the no-effect control and ±100 the full control effect; nearly all actives have a fitted effect of over 60% in size
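AlphaScreen luminescence quantifies BAZ2B engagement of H3K14Ac peptide; the protein and biotinylated peptide are both at 50 nM final, buffer PBS pH 7.4 with 0.01% Tween-20, all steps at room temperature.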
HP1b binding inh = inhibitors of HP1-beta chromodomain binding to methylated histone tails; P83916; AlphaScreen HP1-beta / biotin-H3K9me3 peptide binding; Potency, µM (titrated, usually from 114 µM), for inactives: at the highest dose activity change, negative = inhibition, hits mostly inhibitors; 390,000 tested, 0.56% active; AID 540317; further: nearly all actives have a fitted effect of over 70% in size
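AlphaScreen: HP1-beta (50 nM) preformed 30 min with biotin-H3(1-18)K9me3 peptide (50 nM) in PBS pH 7.4, 0.01% Tween-20. Compound added for 30 min at RT, then streptavidin donor/nickel chelate acceptor beads (10 ug/mL) for 30 min.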
G9a block = G9a (human) methyltransferase inhibition | Q96KQ7 | 350,000 tested, 8.8% active | AID 504332 | G9a H3K9 monomethylation, AlphaScreen, 2 h | Potency, µM (series often up to 102 µM), for the others: top-dose activity, negative = inhibition, actives largely listed as inhibitors; further: on the % scale 0 is the no-effect control and ±100 the full control effect; nearly all actives have a fitted effect of over 75% in size
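Signal arises when biotinylated H3K9 peptide, once monomethylated, bridges streptavidin donor and antibody-captured acceptor beads. Enzyme at 20 nM was preincubated 15 min with test compounds; peptide 500 nM and SAM 20 uM then reacted for 2 h.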
L3MBTL1 inh = blocks human L3MBTL1 | Q9Y468 | AlphaScreen L3MBTL1–H3K9me1 peptide binding | Potency, µM (doses to about 57.1 µM), for the others: at the highest dose activity, negative = inhibition, actives largely listed as inhibitors | 230,000 tested, 0.66% active | AID 485360; further: on the % scale 0 is the no-effect control and ±100 the full control effect; nearly all actives have a fitted effect of over 60% in size
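L3MBTL1 50 nM + b-AHA-H3(1-15)K9me1 75 nM, 30 min RT; compound added, 30 min RT; streptavidin donor/Ni-chelate acceptor beads 10 ug/mL each final, 30 min RT dark; AlphaScreen read.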
GLS inh = blocks human kidney-isoform glutaminase activity. 410,000 tested, 0.21% active. GLS enzymatic activity, qHTS titration. AID 624170. O94925. Potency, µM (top dose mostly 45.5 µM), for inactives: at the highest dose activity change, negative = inhibition, actives largely listed as inhibitors; further: on the % scale 0 is the no-effect control and ±100 the full control effect
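Assay buffer: 45 mM KH2PO4 pH 8.2, 0.02% Tween-20. hKGA acts on L-glutamine (1 mM solution added); product glutamate is reported by an oxidase/peroxidase Amplex Red coupling, with fluorescence taken at baseline and 30 min.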
JMJD2A Tudor inh = blocks the human JMJD2A Tudor domain | Potency, µM (doses to about 114 µM), without a hit: at the top dose activity change, negative = inhibition, hits mostly inhibitors | 390,000 tested, 4.4% active | AlphaScreen JMJD2A-Tudor / H3K4me3 peptide binding; further: on the % scale 0 is the no-effect control and ±100 the full control effect; nearly all actives have a fitted effect of over 50% in size
* marks the source's active call; other numbers are inactive results; ? = inconclusive; . = no result shown; [ ] = dose if it differs, or a comment. Compounds with a hit are over-represented: about 10% of the library has one in this group of screens. The call rests on the fitted dose curve; in most records, active means well fitted curve in the direction sought with a large enough effect; inconclusive means small, poorly fitted or top-dose-only effect, or another doubt; inactive means no such curve, though single readings can be large; an effect the other way counts as inactive or inconclusive. Potency means the concentration at half of the fitted maximal effect.

SMILES | BAZ2B inh | HP1b binding inh | G9a block | L3MBTL1 inh | GLS inh | JMJD2A Tudor inh
Cc1c(CC(=O)NCc2ccc(F)cc2)c(=O)oc2cc(O)c(Cl)cc12 | 4% | 59% | 3%[59 µM] | . | 4% | 6%
Cc1cc(C)nc(SCC(=O)NN)n1 | 50µM* | 6% | 22µM* | -25% | 7% | -4%
COc1ccc(NC(=O)Nc2nnc(N(C)C3CCCCC3)s2)c(OC)c1 | 1% | 47% | -34%[59 µM] | . | -3% | -5%
CCCn1c(-c2ccncc2)n[nH]c1=S | 5% | 6% | ? | 3% | -9% | 7.9µM*
Cc1cccc(C(=O)N2CCC(N3CCN(Cc4ccc(F)cc4)C(=O)C3=O)CC2)c1 | 0% | 28% | 0%[59 µM] | . | 3% | -24%
COc1ccc(NC(=O)COCc2cc(-c3ccco3)on2)cc1Cl | -38% | -7% | -33%[59 µM] | . | 2% | -5%
c1ccc(-c2nc(N3CCOCC3)c3ccccc3n2)nc1 | ? | 42% | ? | . | 0% | -33%
COc1cc2c(c(OC)c1OC)-c1c(cc3c(c1OC)OCO3)C[C@@H](C)[C@](C)(O)C2 | . | . | . | . | 9% | .
O=C1NC2CCCCN2C12CCN(CCCN1c3ccccc3CCc3ccc(Cl)cc31)CC2 (stereo not given) | . | . | . | . | 14% | .
Clc1ccc(/C=N/N2CCN(Cc3ccccc3Cl)CC2)cc1 | 35µM* | -10% | ? | -17% | 7% | 45µM*
CC(C(=O)Nc1ccccc1C(F)(F)F)n1nnc2sc3c(c2c1=O)CCCC3 (stereo not given) | -17% | -3% | 14µM* | . | -1% | -20%
